Several values for one entry are separate records, joined by “and”; a condition that tells them apart may be missing. Identical values can stand only once. The whole screen tested about 240,000 compounds, of which about 1,300 (0.54%) were called active. A call without a number means that no potency is given here. Another 1% or so got no clear call; they are omitted. The sample holds actives, similar compounds and a random draw of the others, so the mix is not that of the screen. Calls come from the whole dose curve; as a rule, active = well fitted inhibition curve with a large enough effect; inconclusive = small, poorly fitted or top-dose-only effect; inactive = flat fitted curve, though single readings scatter. A structure can be active in one record and inactive in another.
target: ATP-dependent DNA helicase Q1 (Homo sapiens) (UniProt P46063); assay: qHTS Assay for Inhibitors of RecQ-Like Dna Helicase 1 (RECQ1); details: RECQ1 DNA unwinding, red fluorescence kinetic read; series mostly up to 57.3 µM; note: nearly all actives have a fitted effect of over 30% in size
Description: Survival of cells and the faithful propagation of the genome depend on elaborate mechanisms of detecting and repairing DNA damage. Treatment of advanced cancer relies on radiation therapy or chemotherapy, which kill cancer cells by causing extensive DNA damage. It is often found, that cancer cells develop resistance to therapy through enhanced activity of DNA repair functions; this has led to an increased interest in developing drugs that interfere with DNA repair, which could sensitize cancer cells to conventional therapy.
This validation qHTS assay pertains to human RECQ1, which is important in resolving abnormal DNA structures formed during replication or homologous recombination. Shutting down the expression of RECQ1 leads to chromosomal instability and higher radiation sensitivity in cultured cells.
The validation assay was a fluorescence quenching based kinetic qHTS for RECQ1 Helicase DNA unwinding. The activity was measured as ATP-dependent separation of a 20-bp DNA duplex extended by 30-nt single-stranded tails (forked duplex). The forked DNA substrate was tagged with rhodamine fluorophore (carboxytetramethyl rhodamine, TAMRA) and BHQ-2 (Black Hole Quencher 2) dark quencher. Strand separation results in an increase in the fluorescence of TAMRA (excitation 525 nm, emission 598 nm). This substrate construct operates in a red-shifted region where very few compound library members have been noted to fluoresce (PubChem AIDs 593 and 594). An additional feature of the assay is the inclusion of 2.5 ug/ml poly (dIdC), to reduce interference by compounds such as DNA intercalators, a major source of false inhibitors.
Opher Gileadi, Structural Genomics Consortium, University of Oxford
Screening Center PI: Austin, C.P.
Screening Center: NIH Chemical Genomics Center [NCGC]
Three uL of reaction buffer (25 mM Tris-HCl (pH 8.0), 5 mM NaCl, 2 mM MgCl2, 1mM DTT, 0.01% Tween- 20, and 2.5 ug/ml poly(dI-dC), including enzyme (50 nM RECQ1T1), were dispensed into a 1536-well Greiner black assay plate via solenoid-valve based nanoliter dispensers. Compounds (23 nl each in columns 5-48) and control (23 nl each in column 2 as dose-response) were transferred via a Kalypsys pintool equipped with a 1536-pin array. The plates were incubated for 15 min at room temperature, and then 1 ul of substrates (200 nM DNA and 2 mM ATP, final concentrations) was added to start the reaction. The plate was transferred into a ViewLux high-throughput CCD imager where the reaction progress was measured in a discontinuous kinetic mode (two reads spaced 2 hours apart, with intermediate room temperature incubation of the covered assay plate) by using standard red-fluorescence optics (excitation filter 525 nm, emission filter 598 nm). Enzyme-free and vehicle (DMSO) controls were included for signal normalization.
Potency is the fitted concentration of half-maximal effect.

Chain of ATP-dependent DNA helicase Q1 (Homo sapiens) (P46063 whole entry, looked up): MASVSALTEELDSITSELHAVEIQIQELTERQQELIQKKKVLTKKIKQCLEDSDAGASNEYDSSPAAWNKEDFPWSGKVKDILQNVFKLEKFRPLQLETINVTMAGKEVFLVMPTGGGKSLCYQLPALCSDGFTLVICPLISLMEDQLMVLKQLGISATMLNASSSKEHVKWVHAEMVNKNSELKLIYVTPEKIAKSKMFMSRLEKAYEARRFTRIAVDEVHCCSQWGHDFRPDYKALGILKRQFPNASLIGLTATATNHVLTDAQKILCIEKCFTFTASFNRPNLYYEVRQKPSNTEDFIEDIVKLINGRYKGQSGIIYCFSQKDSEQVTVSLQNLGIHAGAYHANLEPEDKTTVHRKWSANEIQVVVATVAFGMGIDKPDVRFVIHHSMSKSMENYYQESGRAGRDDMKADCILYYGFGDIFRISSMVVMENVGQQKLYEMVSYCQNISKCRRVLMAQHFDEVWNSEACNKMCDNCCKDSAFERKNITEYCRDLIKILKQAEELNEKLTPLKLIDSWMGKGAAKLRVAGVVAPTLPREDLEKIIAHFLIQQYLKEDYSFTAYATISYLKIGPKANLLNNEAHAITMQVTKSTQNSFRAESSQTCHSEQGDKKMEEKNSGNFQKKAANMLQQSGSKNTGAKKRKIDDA

Row | SMILES | Potency | outcome
1 | Cc1cc(=O)[nH]c(SCC(=O)Nc2ccc(Br)cc2)n1 | inactive | –
2 | Cc1ccc(OCC(=O)Nc2nnc(-c3ccco3)s2)cc1 | inactive | –
3 | COc1ccc(Cl)cc1C(=O)NNC(=S)NC(=O)/C=C/c1ccco1 | 31.6 µM (active) | –
4 | O=C(O)c1ccc(/C=N/NC(=S)NCc2ccccc2)cc1 | inactive | –
5 | COc1ccc(Cl)cc1NC(=O)Cn1nc(-c2ccc(C)cc2)n(C)c1=S | inactive | –
6 | O=C(c1cc2c(s1)CCC2)N1CCN(c2ccccc2)CC1 | 11.2 µM (active) | –
7 | O=C(CSc1ccc(-c2ccco2)nn1)NCc1ccc2c(c1)OCO2 | 28.2 µM (active) | –
8 | c1ccc(C2CNCc3c2ccc2ccccc32)cc1 (configuration not stated) | inactive | –
9 | COc1ccc(CCNC(=O)CSc2nnc(CNC(=O)c3cccs3)o2)cc1OC | inactive | –
10 | C/C=C(/C)C(=O)Nc1cccc(C2=NOC3(C2)C[C@@H](C(N)=O)N(C(=O)C2(C)CC2)C3)c1 (some centres not stated) | inactive | –
11 | Cc1ccc(CNC(=O)C2(C(F)(F)F)C/C(=C\Cc3ccccc3)CCCO2)o1 (configuration not stated) | inactive | –
12 | Cc1c(Cl)cccc1NC(=O)CC1SC(=NCC2CCCO2)NC1=O (configuration not stated) | inactive | –
13 | O=C(Nc1ccc(Cl)cc1)Nc1nnc(/C=C/c2ccccc2)s1 | inactive | –
14 | CCN(CC)/[N+]([O-])=N/Oc1cc(O/[N+]([O-])=N/N2CCCC2CO)c([N+](=O)[O-])cc1[N+](=O)[O-] (configuration not stated) | inactive | –
15 | O=C(Nc1cc(C(=O)Nc2ccc(S(=O)(=O)O)cc2)cc(C(=O)Nc2ccc(S(=O)(=O)O)cc2)c1)Nc1cc(C(=O)Nc2ccc(S(=O)(=O)O)cc2)cc(C(=O)Nc2ccc(S(=O)(=O)O)cc2)c1 | inactive | –
16 | O=C1C2C(c3ccccc3)CC=CC2C(c2ccoc2)N1Cc1ccccc1 (configuration not stated) | inactive | –
17 | C=CCNC(=O)CSc1nc2scc(-c3ccco3)c2c(=O)n1CC=C | inactive | –
18 | CC1=C(/C=C/C(C)=C/C=C/C(C)=C/C=C/C=C(C)/C=C/C=C(C)/C=C/C(=O)[C@]2(C)C[C@@H](O)CC2(C)C)C(C)(C)C[C@H](O)C1 | inactive | –
19 | O=c1cc(-c2ccc(O)c(O)c2)oc2cccc(O)c12 | 25.1 µM (active) | –
20 | CN(C)c1ccc(-n2cccc2/C=C2/SC(=Nc3ccc(F)cc3)NC2=O)cc1 | inactive | –
21 | S=C(NCCc1ccccc1)N1CCn2cccc2C1c1ccncc1 (configuration not stated) | inactive | –

Row | SMILES | Potency | outcome
22 | CCCCCCOC(=O)NCC(O)c1ccccc1 (configuration not stated) | inactive | –
23 | CC(=O)Nc1ccc(Nc2c3ccccc3nc3ccccc23)cc1 | 14.1 µM (active) | –
24 | CO[C@@]12[C@@H](COC(N)=O)C3=C(C(=O)C(C)=C(N)C3=O)N1C[C@@H]1N[C@@H]12 | inactive | –
25 | CCS(=O)(=O)C1=NSC2=NC(=O)/C(=C\c3cc(C)n(-c4cccc(OC)c4)c3C)C(=N)N21 | inactive | –
26 | COc1ccc(CNC(=O)C(Cc2ccccc2)n2cccc2)cc1 (configuration not stated) | inactive | –
27 | COc1ccc(NC(=O)CSc2nc(NS(=O)(=O)c3ccc(C)cc3)cc(=O)[nH]2)cc1 | 35.5 µM (active) | –
28 | O=C1c2ccccc2C(=O)N1CCCc1nc(-c2ccccc2)no1 | inactive | –
29 | O=C1OCCN1C(=O)[C@H]1[C@H](c2ccc(F)cc2)C(c2ccccc2)=NN1c1ccc(Br)cc1 | inactive | –
30 | O=C1C(c2[nH]c3ccccc3c2O)=Nc2ccccc21 | inactive and 35.5 µM (active) | –
31 | COc1cc(C(F)(F)F)c(C(=O)N(C)c2ccc(Cl)cc2)cn1 | inactive | –
32 | CC(C)c1cnc(NC(=O)Cc2ccccc2)s1 | inactive | –
33 | CC(C)(C)[C@H]1C=C(C(=O)NCc2ccccc2)O[C@@H](OCc2ccc(CO)cc2)C1 | inactive | –
34 | CC(C)=CCN1CCC2(CCc3ccccc32)CC1 | inactive | –
35 | CC(C)C(=O)Nc1c(O)c2ccccc2[nH]c1=O | inactive | –
36 | NC(=O)C1=C[C@@H](c2csc3ccccc23)C[C@@H](OCc2ccc(CO)cc2)O1 | inactive | –
37 | CC(C)C(NS(=O)(=O)c1ccc(-c2ccc(Br)cc2)cc1)C(=O)O (configuration not stated) | inactive | –
38 | O=C(N/N=C/c1sc(N2CCCCC2)nc1-c1cccs1)c1cccnc1 | 10 µM (active) | –
39 | CCC1=NN2C(=N)/C(=C/c3cc(C)n(-c4ccccc4)c3C)C(=O)N=C2S1 | inactive | –
40 | CCCC(=O)Nc1c(O)c2ccccc2[nH]c1=O | inactive | –
41 | O=c1c(O)c(Br)ccc2c(Br)c(O)c(O)c(O)c12 | 3.16 µM (active) | –
42 | CC(=O)OCC1OC(C#Cc2ccccc2Cl)C=CC1OC(C)=O (configuration not stated) | – | inactive [at 11.5 µM]

Row | SMILES | Potency | outcome
43 | COC(=O)c1ccc([C@@H](O)[C@H](C)C(=O)CC(=O)OC(C)(C)C)cc1 | inactive | –
44 | CC(C)C1N=C2c3ccccc3N=C(SCC(=O)c3ccc(O)c(O)c3)N2C1=O (configuration not stated) | 14.1 µM (active) | –
45 | COc1ccc(NC(=O)COc2ccc(C(=O)OCC(=O)N(C)C3CCS(=O)(=O)C3)cc2OC)cc1 (configuration not stated) | inactive | –
46 | Cc1ccc(CNC(=O)C2(C(F)(F)F)C/C(=C\CCO)CCCO2)o1 (configuration not stated) | inactive | –
47 | CC(Cc1ccccc1)C(=O)N(C)Cc1ccccc1 (configuration not stated) | inactive | –
48 | C=CCCN(C(Cc1ccccc1)C(=O)OC)S(=O)(=O)c1cc(Br)ccc1Br (configuration not stated) | inactive | –
49 | CCN=C1SC(CC(=O)Nc2ccc(C)cc2)C(=O)N1CC (configuration not stated) | inactive | –
50 | Cc1ccc(-c2nc(SCC(=O)Nc3ccccc3OC(F)F)c3c(C)c(C(=O)O)sc3n2)cc1 | 25.1 µM (active) | –
51 | O=C1OCCN1C(=O)[C@H]1[C@H](c2ccccc2)C(c2ccc(F)cc2)=NN1c1ccccc1 | inactive | –
52 | COc1ccc2c(=O)cc(-c3ccccc3)oc2c1O | inactive | –
53 | CC(O)[C@@H](N)C(=O)O (some centres not stated) | inactive | –
54 | CNc1nnc(-c2ccco2)s1 | inactive | –
55 | O=C(NCC1CC1)C1(C(F)(F)F)C/C(=C\CCO)CCCO1 (configuration not stated) | inactive | –
56 | N#C/C(=C\c1ccc(O)c(O)c1)C(N)=O | inactive | –
57 | O=C(NCc1ccccn1)c1cc(Br)ccc1Cl | inactive | –
58 | NC(=O)c1sc(-c2ccsc2)cc1N | inactive | –
59 | CCOC(=O)C1=C(C)N=C2c3ccccc3C(=O)C2C1c1ccc(Br)cc1 (configuration not stated) | inactive | –
60 | COCCNC(=O)Nc1ccc2nc(-c3ccco3)c(-c3ccco3)nc2c1 | 8.91 µM (active) | –
61 | O=C(Nc1ccc2nccnc2c1)c1ccco1 | inactive | –
62 | NC(N)=N/N=C/c1ccc(Cl)c([N+](=O)[O-])c1 | inactive | –
